The text below walks through data of PubChem BioAssay (EPA / NIEHS).

Test [1] can be described thus: TOX21_p53_BLA_p2_viability: Viability Assessment in the Tox21 HCT-116 p53 Agonism Beta-lactamase Assay, Phase 2 (AID 2283591).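 Also: compound exposure lasted 16 h at 37 °C; actives lower the ATP signal meaning cytotoxicity.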 In a few lines:
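Cytotoxicity readout: CellTiter-Glo ATP luminescence, 30 min at room temperature, after the beta-lactamase read. Cells were HCT116 exposed 16 h at 37C to compounds pin-transferred at 217-fold dilution from DMSO stocks.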

Test [2] addresses Cellular tumor antigen p53 (Homo sapiens) (UniProt P04637). The test can be described thus: TOX21_p53_BLA_p2_ratio: Tox21 HCT-116 p53 Agonism Beta-lactamase Assay, Ratio, Phase 2 (AID 2283592). The gist of the method: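 HCT116 p53-bla; 4000 cells/well; 5 h pre-incubation; cpd in DMSO, 217-fold dilution; 16 h 37C/5% CO2; CCF4-AM 2 h RT; Ex 405, Em 460/530 ratio; DMSO = baseline; positive fitting direction.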

The target is the same in test [3]. Kind of test: TOX21_p53_BLA_p3_ratio: Tox21 HCT-116 p53 Agonism Beta-lactamase Assay, Ratio, Phase 3 (AID 2283596). The gist of the method:
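HCT116 p53-bla cells (4000/well) given compound in DMSO (217-fold dilution) after 5 h, incubated 16 h at 37C. CCF4-AM substrate 2 h at room temperature; 460/530 nm emission ratio, gain fitted against DMSO.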

The nature of test [4]: TOX21_p53_BLA_p4_viability: Viability Assessment in the Tox21 HCT-116 p53 Agonism Beta-lactamase Assay, Phase 4 (AID 2283597).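 Also: hits lower the luminescence signal meaning cytotoxicity.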 The gist of the method: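 Cells plated, 5 h pre-incubation; DMSO compounds pinned (217-fold dilution); 16 h, 37C/5% CO2; CCF4-AM 2 h RT; CellTiter-Glo 30 min RT; luminescence read.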
For test [5], the target named is Cellular tumor antigen p53 (Homo sapiens) (UniProt P04637). Kind of test: TOX21_p53_BLA_p5_ratio: Tox21 HCT-116 p53 Agonism Beta-lactamase Assay, Ratio, Phase 5 (AID 2283599). In a few lines:
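Beta-lactamase reporter ratio (blue 460 nm over green 530 nm, 405 nm excitation) after 2 h CCF4-AM loading, in HCT-116 cells exposed 16 h at 37 C to compounds pinned at 217-fold dilution. Increases relative to DMSO baseline scored.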

Test [6] has the same target. Kind of test: TOX21_p53_BLA_p4_ratio: Tox21 HCT-116 p53 Agonism Beta-lactamase Assay, Ratio, Phase 4 (AID 2283601). In a few lines:
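Signal is the blue/green (460nm/530nm) ratio of cleaved versus uncleaved CCF4-AM substrate, read after 2 h substrate loading. Cells were HCT116 carrying the p53-responsive beta-lactamase reporter, dosed 16 h at 37C, 5% CO2; CellTiter-Glo measured in parallel.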

A short description of test [7]: TOX21_p53_BLA_p5_viability: Viability Assessment in the Tox21 HCT-116 p53 Agonism Beta-lactamase Assay, Phase 5 (AID 2283600). In a few lines:
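4000 cells/well; 5 h pre-incubation; DMSO compounds pin-transferred, 217-fold dilution; 16 h, 37C/5% CO2; CCF4-AM 2 h RT; CellTiter-Glo 30 min RT; luminescence.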

Test [8] can be described thus: CCTE_Shafer_MEA_dev_firing_rate_mean: CCTE's Neural Network Formation Assay for Mean Firing Rate, Shafer Lab (AID 2284031; active = hit-call score of the fitted dose curve at least 0.9, where 1 is the maximum; inactive = score below 0.9). The gist of the method: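 Primary rat cortical neurons on 48-well, 16-electrode MEAs (PEI-coated, laminin at plating), exposed from day 0 with compound renewed at DIV 5 and 9. Spikes recorded DIV 5, 7, 9, 12; well-mean firing rate collapsed to trapezoidal AUC, loss-of-signal vs DMSO.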

Test [9] can be described thus: CCTE_Shafer_MEA_dev_active_electrodes_number: CCTE's Neural Network Formation Assay for Number of Active Electrodes, Shafer Lab (AID 2284040). In a few lines:
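Rat cortical primary cultures, 1.5 x 10^5 cells/well, PEI-coated MEA, laminin drop. Continuous exposure DIV 0–12; full media/compound change DIV 5, 9. Readout: electrodes with mean firing ≥5 spikes/min; AUC across days; loss vs DMSO.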

The nature of test [10]: CCTE_Shafer_MEA_dev_burst_rate: CCTE's Neural Network Formation Assay for Burst Rate, Shafer Lab (AID 2284042; active = hit-call score of the fitted dose curve at least 0.9, where 1 is the maximum; inactive = score below 0.9). In a few lines:
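Developmental network assay measuring how 12-day exposure of rat cortical neuron cultures alters bursting on extracellular MEA recordings. Values are AUC of well-mean burst rate across four recording days, relative to DMSO vehicle.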

A short description of test [11]: CCTE_Shafer_MEA_dev_bursting_electrodes_number: CCTE's Neural Network Formation Assay for Number of Bursting Electrodes, Shafer Lab (AID 2284043). In a few lines:
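Read-out is the per-well number of electrodes bursting at least once every 2 minutes, recorded on days 5, 7, 9 and 12 and collapsed by trapezoidal area under the curve. Cultures were primary rat cortical neurons on MEA plates, treated continuously from plating.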

The nature of test [12]: CCTE_Shafer_MEA_dev_per_burst_interspike_interval: CCTE's Neural Network Formation Assay for Burst Interspike Interval, Shafer Lab (AID 2284044; active = hit-call score of the fitted dose curve at least 0.9, where 1 is the maximum; inactive = score below 0.9;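 also: mean spike spacing inside bursts as AUC over recordings on days 5 7 9 12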). The gist of the method:
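Neurons from rat cortex plated onto PEI-coated MEA wells with laminin […] at 1.5 x 10^5 cells/well, then treated from day 0. Media and compound fully replaced on DIV 5 and 9. Extracellular spontaneous firing recorded four times; interspike interval per burst summarised as AUC.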

Test [13] in a line: CCTE_Shafer_MEA_dev_burst_duration_mean: CCTE's Neural Network Formation Assay for Mean Burst Duration, Shafer Lab (AID 2284045; active = hit-call score of the fitted dose curve at least 0.9, where 1 is the maximum; inactive = score below 0.9). The gist of the method: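 Read-out: average first-to-last-spike interval within single-electrode bursts, averaged over bursting electrodes per well, then summarised as area under the curve across days 5, 7, 9 and 12. Developing rat cortical networks were exposed from day 0.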

A short description of test [14]: CCTE_Shafer_MEA_dev_inter_network_spike_interval_mean: CCTE's Neural Network Formation Assay for Mean Inter-network Spike Interval, Shafer Lab (AID 2284047; active = hit-call score of the fitted dose curve at least 0.9, where 1 is the maximum; inactive = score below 0.9). In a few lines: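 Compound was given at plating to primary rat cortical neurons and renewed with full medium changes on DIV 5 and 9. Extracellular activity was recorded on days 5, 7, 9, 12; AUC values were fitted for loss relative to DMSO control.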

Test [15] in a line: CCTE_Shafer_MEA_dev_network_spike_number: CCTE's Neural Network Formation Assay for Number of Network Spikes, Shafer Lab (AID 2284048; active = hit-call score of the fitted dose curve at least 0.9, where 1 is the maximum; inactive = score below 0.9;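 also: synchronized bursts across electrodes counted on days 5 7 9 12 and integrated as AUC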). The gist of the method:
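Developing networks of primary rat cortical neurons are treated over 12 days starting at plating, with media and compound fully replaced on DIV 5 and 9. Network spike counts from four recording days are integrated as trapezoidal AUC.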

The nature of test [16]: CCTE_Shafer_MEA_dev_network_spike_peak: CCTE's Neural Network Formation Assay for Mean Number of Electrodes in Network Spike, Shafer Lab (AID 2284049; active = hit-call score of the fitted dose curve at least 0.9, where 1 is the maximum; inactive = score below 0.9). The gist of the method:
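Rat cortical primary culture, 1.5 x 10^5 cells/well, 48-well MEA (16 electrodes/well). Dosing day 0 through DIV 12, full media/compound exchange DIV 5, 9. AxIS adaptive spike detection; AUC over days 5/7/9/12; loss-of-signal vs DMSO.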

A short description of test [17]: CCTE_Shafer_MEA_dev_spike_duration_mean: CCTE's Neural Network Formation Assay for Mean Spike Duration, Shafer Lab (AID 2284051; active = hit-call score of the fitted dose curve at least 0.9, where 1 is the maximum; inactive = score below 0.9;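 also: mean network spike duration pooled as area under curve over DIV 5 to 12 recordings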). In a few lines: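 With DMSO as baseline, loss of mean network spike duration was scored from extracellular recordings of rat cortical neurons on MEA plates. Exposure spanned plating to DIV 12; the four recording days were collapsed into one AUC value.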

The nature of test [18]: CCTE_Shafer_MEA_dev_network_spike_duration_std: CCTE's Neural Network Formation Assay for Standard Deviation of Network Spike Duration, Shafer Lab (AID 2284052; active = hit-call score of the fitted dose curve at least 0.9, where 1 is the maximum; inactive = score below 0.9;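 also: hits are decreases in network spike duration SD versus DMSO vehicle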). The gist of the method:
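Developing networks of rat cortical neurons were exposed over twelve days in vitro on 48-well MEA plates. Trapezoidal AUC of recordings (DIV 5–12) was analysed for signal loss relative to DMSO vehicle.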

Test [19] can be described thus: CCTE_Shafer_MEA_dev_per_network_spike_spike_number_mean: CCTE's Neural Network Formation Assay for Mean Number of Spikes in a Network Spike, Shafer Lab (AID 2284053; active = hit-call score of the fitted dose curve at least 0.9, where 1 is the maximum; inactive = score below 0.9). The gist of the method:
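First, rat cortical cells (1.5 x 10^5/well) were seeded onto MEA wells; second, dosing began at plating and was refreshed on DIV 5 and 9; finally, network-spike spike counts across DIV 5–12 were summarized as AUC.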

The nature of test [20]: CCTE_Shafer_MEA_dev_per_network_spike_spike_percent: CCTE's Neural Network Formation Assay for Percent of Spikes in a Network Spike, Shafer Lab (AID 2284054; active = hit-call score of the fitted dose curve at least 0.9, where 1 is the maximum; inactive = score below 0.9). The gist of the method: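 Rat primary cortical cultures, 1.5 x 10^5 cells/well on MEA. Continuous compound exposure d0–12, medium/compound renewed DIV 5, 9. Network-spike spike % (0.05 s peak window), AUC over 4 recordings, DMSO baseline.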

Test [21] in a line: CCTE_Shafer_MEA_dev_LDH: CCTE's Lactate Dehydrogenase Assay for Cytotoxicity in the Neural Network Formation Assay, Shafer Lab (AID 2284068).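 Also: exposure for twelve days from plating with re-dosing on DIV 5 and 9.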 The gist of the method: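 Developing rat cortical networks on MEA plates are exposed to compound for 12 days from plating. LDH activity is measured spectrophotometrically, with DMSO as baseline.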
Test [22] in a line: CCTE_Shafer_MEA_dev_mutual_information_norm: CCTE's Neural Network Formation Assay for Mutual Information Normalization, Shafer Lab (AID 2284091; active = hit-call score of the fitted dose curve at least 0.9, where 1 is the maximum; inactive = score below 0.9). The gist of the method:
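Developing rat cortical networks on 16-electrode MEA wells are treated throughout formation (DIV 0–12). Shared electrode information is recorded four times, converted to area-under-curve, and fitted for decreases against DMSO vehicle.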

Test [23] can be described thus: CCTE_Shafer_MEA_dev_correlation_coefficient_mean: CCTE's Neural Network Formation Assay for Mean Correlation Coefficient, Shafer Lab (AID 2284093; active = hit-call score of the fitted dose curve at least 0.9, where 1 is the maximum; inactive = score below 0.9). The gist of the method: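 Extracellular firing from rat cortical networks on 48-well MEAs, DMSO-referenced, negative fitting direction. Compound present from plating to DIV12; mean pairwise correlation per well integrated over DIV5–12 recordings by trapezoidal AUC.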

Inconclusive results are not listed. The source made the active and inactive calls. The calls were made as follows, unless noted: active = hit-call score of the fitted dose curve at least 0.9, where 1 is the maximum; inconclusive = response in the unintended direction; inactive = score below 0.9.

Sequence of Cellular tumor antigen p53 (Homo sapiens) (P04637 whole entry, looked up): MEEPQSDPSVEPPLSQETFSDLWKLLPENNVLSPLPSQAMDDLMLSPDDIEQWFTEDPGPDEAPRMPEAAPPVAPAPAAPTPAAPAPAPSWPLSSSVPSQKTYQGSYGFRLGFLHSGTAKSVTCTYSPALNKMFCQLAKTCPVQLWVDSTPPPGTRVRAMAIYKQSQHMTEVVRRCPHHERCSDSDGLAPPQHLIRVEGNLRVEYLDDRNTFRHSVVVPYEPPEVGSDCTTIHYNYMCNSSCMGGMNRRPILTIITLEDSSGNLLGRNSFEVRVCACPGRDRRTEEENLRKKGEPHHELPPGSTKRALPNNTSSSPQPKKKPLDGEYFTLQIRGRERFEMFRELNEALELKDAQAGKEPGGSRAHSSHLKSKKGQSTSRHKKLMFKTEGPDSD

Take `CO`: the molecule was called inactive in test [1], in test [2], in [3], in test [4], in test [5] and in [6].

As for `O=C(CO)[C@@H](O)[C@H](O)[C@@H](O)C(=O)O`, the call in test [1], in test [2], in test [3], in test [4], in [5] and in test [6] was inactive.

With `O=NN(CCCl)C(=O)NCCCl`, the call in test [1], in test [2], in [3], in [4], in test [5] and in test [6] was inactive.

On to `CN1[C@@H]2CC[C@H]1CC(NC(=O)n1c(=O)[nH]c3ccccc31)C2` (some centres not stated), for which the call in test [1], in test [2], in [3], in [4], in [5] and in [6] was inactive.

Usually AC50 stands for the midpoint of the concentration-response curve, whichever way the signal moves. Turning to `c1cc2ccc3ccc4ccc5cccc6c(c1)c2c3c4c56`, the call in test [1], in [3], in test [4], in test [7], in [6] and in test [8] was inactive. Moreover, the molecule was classed as inactive in [9], in test [10], in [11], in test [12], in test [13] and in test [14]. Further, the result in test [15], in test [16], in test [17], in test [18], in test [19] and in [20] was inactive. Moreover, the result in test [21], in test [22] and in [23] was inactive. In addition, the half-maximal activity concentration (AC50) is 1.94 µM (active) in test [2] and 2.79 µM (active) in test [5].
